Hit rate of the full screen: of about 320,000 compounds, about 1,700 (0.53%) were called active. Shown is part of a subset that was picked to be rich in actives. A number with no mark means an inactive call.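 The calls were made as follows: active = inhibition above the campaign mean of all compounds plus 3 SD (cut at about 26% in these data); inactive = the rest.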

The target of this test is Protein phosphatase methylesterase 1 (Homo sapiens) (UniProt Q9Y570). Put plainly: human PME-1 methylesterase blockers – biochemical, fluorescence polarization, FP-Rh probe, HTS, primary screen (AID 2130).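 Also: competitive labeling of PME-1 active site by serine hydrolase directed probe; 0% = PME-1 with DMSO and 100% = wells lacking PME-1 enzyme; inhibitors block probe labeling so polarization falls and inhibition rises.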 The note with it: recombinant PME-1, FP-Rh probe fluorescence polarization; at 5.9 µM; active compounds read high. On the technique in general: Fluorescence polarisation rises when a labelled molecule tumbles more slowly, as on binding a larger partner.
Sequence of Protein phosphatase methylesterase 1 (Homo sapiens) (Q9Y570 whole entry, looked up): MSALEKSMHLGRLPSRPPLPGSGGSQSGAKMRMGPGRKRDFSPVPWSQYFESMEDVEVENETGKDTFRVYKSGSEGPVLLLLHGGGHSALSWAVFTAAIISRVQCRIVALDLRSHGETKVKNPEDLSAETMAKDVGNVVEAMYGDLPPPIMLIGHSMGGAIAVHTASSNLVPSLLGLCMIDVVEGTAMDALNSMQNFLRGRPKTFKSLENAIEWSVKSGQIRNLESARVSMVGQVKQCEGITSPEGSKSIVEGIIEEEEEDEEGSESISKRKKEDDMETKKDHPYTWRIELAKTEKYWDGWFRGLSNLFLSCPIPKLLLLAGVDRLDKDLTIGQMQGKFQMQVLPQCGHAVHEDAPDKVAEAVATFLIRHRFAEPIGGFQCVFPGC
By inhibition is commonly meant the change of the read-out against control, counted positive when it falls. Take `COc1ccc(C(=O)Nc2ccccc2C(=O)N/N=C/c2ccc(O)c(OC)c2)cc1`: the inhibition was 33.6% (active).

On to `CCCCCCC(=O)Nc1nc(C)c(-c2csc(Nc3cccc(OC)c3)n2)s1`, for which the inhibition is 16.8%.

For the compound `Clc1ccc(Nc2nc(-c3cccs3)cs2)nc1`, the inhibition is 14.9%. Regarding `CSc1nc2nc(-c3cccc(C(F)(F)F)c3)ccn2n1`, the inhibition is -7.13%.

For the compound `CCc1ccc(C(=O)CSc2nnc(C)c(=O)[nH]2)cc1`, the inhibition was -6.05%.

For the compound `Nc1c(N(Cc2ccco2)C(=O)c2cccc(F)c2)c(=O)[nH]c(=O)n1Cc1ccccc1`, the inhibition was 3.17%. In the case of `N#Cc1c(C(F)(F)F)cc(-c2cccs2)nc1N1CCCCC1` it was 2.44%; in that of `CCc1nnc(NC(=O)c2cccc(S(=O)(=O)N(C)c3ccc(OC)cc3)c2)s1`, -0.95%.

Consider `Oc1ccc(C2Nc3cccc4cccc(c34)N2)cc1`, for which the inhibition was 53.6% (active). In the case of `Cc1cc(OC(=O)c2ccc(OC(C)C)cc2)c([N+](=O)[O-])c(=O)[nH]1` it was -4.45%; in that of `O=C(CN1C(=O)NC2(CCCCC2)C1=O)NCCc1c[nH]c2ccccc12`, 1.73%. In the case of `COc1ccc(/C=N/Nc2nc3ccccc3o2)cc1OC` it was 23.1%; in that of `CCN1CCN(C(=O)Cn2nc(C)n3c(cc4c(OC)cccc43)c2=O)CC1`, -4.63%. For the compound `COc1cccc(/C=N/Nc2cc(C)nc(-c3ccccc3O)n2)c1O`, the inhibition was 23.9%. For `Cc1ccc(Nc2nc(-c3ccc(O)cc3O)cs2)nc1`, the inhibition is 29% (active). `C=CCCC(=O)Nc1nc(C)c(-c2csc(Nc3ccc(Cl)cc3)n2)s1`: the inhibition is 28.8% (active). In the case of `N#C/C(=C/c1ccc(N2CCCCC2)o1)C(=O)NCCc1c[nH]c2ccccc12`, the inhibition was 31.4% (active). Turning to `O=c1[nH]cnc(O)c1C(c1ccc(F)cc1)c1c(O)nc[nH]c1=O`, the inhibition is -2.73%. On to `COc1cccc(CNC(=O)CN2C(=O)NC(Cc3ccccc3)(c3ccccc3)C2=O)c1` (stereo not given), for which the inhibition is -2.37%. In the case of `Cc1nc(NC(=O)c2cccc(Cl)c2)sc1-c1csc(Nc2cccc(Cl)c2)n1` it was 32.1% (active); in that of `COc1cccc(N2C(=O)CC(N3CCc4ccccc4C3)C2=O)c1` (stereo not given), 1.67%; in that of `CC1CCC(NC(=O)CN(C)S(=O)(=O)c2ccc3c(c2)c(=O)n(C)c(=O)n3C)CC1` (stereo not given), 0.21%. As to `COc1ccc(NS(=O)(=O)c2cc(NC(=O)CC(=O)c3ccc([N+](=O)[O-])cc3)ccc2C)cc1`, the inhibition was 27% (active). For the compound `CCOC(=O)c1c(C)[nH]c(C2=NNC(=NC(C)COC)SC2)c1C` (stereo not given), the inhibition was -7.22%. Take `Cc1cc(C)c2nc3nc(C)cc(C)c3c(N)c2c1`: the inhibition was -3.32%. On to `CCOC(=O)c1c(N)sc(C(C)=O)c1C`, for which the inhibition was 3.77%. Turning to `Clc1ccc(-c2cc(COc3ccccc3)no2)cc1Cl`, the inhibition is -8.92%. Take `CCOc1[nH]n(-c2ccc(Cl)cc2)c(=O)c1C=Nc1ccc(O)cc1`: the inhibition is 14.7%.

`Cc1cc(C)cc(NC(=S)NCCc2c[nH]c3ccccc23)c1`: the inhibition was 26.7% (active).

Take `COc1ccc(C(=O)OC(C)C(=O)NC2CCCC2)cc1S(=O)(=O)N1CCOCC1` (stereo not given): the inhibition was 2.8%. `O=c1[nH]c2cccnc2n1-c1ccc([N+](=O)[O-])cc1`: the inhibition is 5.31%.

Turning to `COC(=O)COc1ccc2c(c1C)O/C(=C\c1ccco1)C2=O`, the inhibition is -9.46%. As for `Cc1nc2ccccc2nc1N/N=C/c1ccc(O)cc1O`, the inhibition is 36.9% (active). As to `CCCN(C(=O)CSc1nnnn1C)c1c(N)n(Cc2ccccc2)c(=O)[nH]c1=O`, the inhibition was 0.95%. Turning to `Cc1csc2nc(COC(=O)c3cccc(N(C)C)c3)cc(=O)n12`, the inhibition is 3.78%. In the case of `COc1ccc(CC(NC(C)=O)C(=O)NC2CCN(C(=O)Nc3ccc(C#N)cc3)CC2)cc1OC` (stereo not given) it was 2.43%; in that of `COc1ccc(CNC(=O)COc2ccccc2C(=O)c2cnn(-c3ccccc3)c2)cc1OC`, -5.4%. Turning to `Cc1ccc(C2Nc3cccc4cccc(c34)N2)cc1`, the inhibition is 1.72%. In the case of `Cc1cccc(N(Cc2ccccc2)C(=O)c2cc(S(=O)(=O)N3CCOCC3)ccc2F)c1` it was 8.02%; in that of `CN(Cc1ccccc1)C(=O)c1ccc(NC2=NC3CS(=O)(=O)CC3S2)cc1` (stereo not given), 0.07%. As to `Cc1ccc(N(C(=O)C(F)(F)F)C(C(=O)NC2CCCCC2)c2ccncc2)cc1C` (stereo not given), the inhibition is 3.24%. For `CCc1ccc(NC(=O)CN2C(=O)COc3ccc(S(=O)(=O)N4CCCC4)cc32)cc1`, the inhibition is -0.43%. On to `COc1cccc(N2CCN(CC(=O)Nc3ccnn3C3CCCC3)CC2)c1`, for which the inhibition is 0.47%. `COc1cc(/C=N/Nc2nc3ccccc3s2)ccc1O`: the inhibition is 45.3% (active).

For the compound `CCc1nc2nc(C)c(NS(=O)(=O)c3ccc4c(c3)CCCC4)c(=O)n2[nH]1`, the inhibition was 3.49%. For `CCC(C(=O)NC1CCCC1)N(C(=O)Cn1nnc(-c2ccc(C)o2)n1)c1ccc(OC)c(OC)c1` (stereo not given) the value was 2.08%. In the case of `CC1C(c2ccccc2)=[N+]([O-])C2(CCCC2)N1O` (stereo not given) it was -10.2%. In the case of `CCNC(=S)N(CCN(CC)CC)Cc1cc2cc3c(cc2[nH]c1=O)OCO3` it was -3.38%; in that of `Oc1c(Cl)cc(Cl)c(Cl)c1Cc1c(O)c(Cl)cc(Cl)c1Cl`, 27% (active).

With `COc1ccc(F)cc1C(=O)COC(=O)c1n[nH]c(=O)c2ccccc12`, the inhibition was 2.97%. In the case of `COc1ccc(/C=N/Nc2ncnc3sc4c(c23)CCCC4)cc1O` it was 29.7% (active); in that of `O=c1c2sccc2nc(SCc2cc(=O)n3ccccc3n2)n1-c1ccc(Br)cc1`, 6.68%. On to `CONC(=O)c1cc(OCC(F)(F)F)ccc1OCC(F)(F)F`, for which the inhibition is -6.8%. In the case of `FC(F)(F)c1nc2ccccc2nc1N/N=C/c1ccc(Cl)cc1` it was 2.4%. On to `CN(Cc1c(F)cccc1Cl)S(=O)(=O)c1cccs1`, for which the inhibition is 4.21%. For `CCN1CCN(C(=O)N[C@@H](C(=O)N[C@@H]2C(=O)N3C(C(=O)O)=C(CSc4nnnn4C)CS[C@H]23)c2ccc(O)cc2)C(=O)C1=O` the value was 1.33%; for `Nc1nc(CC(=O)CSc2ccc(Cl)cc2)nc(Nc2ccc(F)cc2)n1`, 0.37%. In the case of `Cc1ccc2nc(SCC(=O)N3CCN(c4ccccc4)CC3)nc(=O)n2c1`, the inhibition is 11.8%. Take `CCN=C1S/C(=C\c2cc(Br)ccc2OCC(=O)OCC)C(=O)N1CC`: the inhibition is 3.9%. Regarding `COc1ccc(C(=O)CC(=O)C(=O)Nc2cc([N+](=O)[O-])ccc2OC)cc1`, the inhibition is -2.97%. As for `Oc1ccc(/C=N/Nc2nc(-c3ccccc3F)nc3ccccc23)c(O)c1`, the inhibition is 55% (active). For `CN=C1C=C/C(=N/N=c2\ccn(O)cc2C)C=C1C`, the inhibition is -11%. With `CCOc1ccc2nc(NC(=O)CSc3nc4c(c(=O)n(C)c(=O)n4C)n3CC)sc2c1`, the inhibition was 1.27%.

Turning to `Cc1ccc(-c2ccnc3[nH]n(-c4ccccc4)c(=O)c23)cc1`, the inhibition was -2.99%.

For `CCc1nnc(NC(=O)CSc2nc(SC)ns2)s1`, the inhibition was -0.14%. Take `CC(=O)N/C(=C/c1ccc(Cl)cc1)C(=O)NCCc1c[nH]c2ccccc12`: the inhibition is 1.47%. `CCOC(=O)c1ccc(NC(=O)c2cc(=O)[nH]c3ccccc23)cc1`: the inhibition was -7.83%. As for `COc1ccc(NC(=O)[C@H](NC(=O)[C@@H]2Cc3ccccc3CN2)c2ccccc2)cc1`, the inhibition is -3.82%. In the case of `COc1ccccc1C1C(C(N)=O)=C(C)Nc2nc(CCCO)nn21` (stereo not given), the inhibition is -0.55%. Take `CN(C)C(=O)c1ccc2c(c1)C1C3CCC(C3)C1C(c1ccccc1)N2` (stereo not given): the inhibition is 8.08%. Consider `COc1ccccc1-c1c(C)nn2c(C)c(C(C)=O)cnc12`, for which the inhibition was -0.93%. Regarding `CC(C)(C)C(=O)N(Cc1ccccc1)c1ccccn1`, the inhibition was -3.74%. For `COc1ccccc1N1CCN(/N=C/c2ccc(O)cc2O)CC1`, the inhibition is 2.94%.

In the case of `CN(CCc1ccccn1)S(=O)(=O)c1ccc2c3c(cccc13)C(=O)N2`, the inhibition is 7.3%. As to `C/C=C/C(=O)Nc1ccc(N2CCN(c3ccc(C(F)(F)F)cn3)CC2)nc1`, the inhibition was -7.12%. Consider `Cc1cccc(C)c1NC(=S)N1CCCCCC1`, for which the inhibition was -3.93%. As for `COC(=O)[C@H](C)NC(=O)Nc1ccc(OC(F)(F)F)cc1`, the inhibition is 0.46%. `COc1cccc(C(=O)Nc2nnc(S(=O)(=O)N3CCCCC3)s2)c1`: the inhibition is -0.5%.

Regarding `COc1ccc(N2C(=O)c3ccccc3NC2c2ccc(OC)c(CN3CCOCC3)c2)cc1` (stereo not given), the inhibition is -3.55%.

Turning to `Cc1ccc(Cn2nnc3c(=O)[nH]c(C4CCN(S(=O)(=O)/C=C/c5ccccc5)CC4)nc32)cc1`, the inhibition is 31.4% (active). With `Cc1ccccc1CCN(CC(=O)NC1CCCCC1)C(=O)c1csnn1`, the inhibition is 3.53%.

As for `CC(=O)Nc1nc(C)c(-c2csc(Nc3ccc(S(N)(=O)=O)cc3)n2)s1`, the inhibition was -2.64%. On to `CCCOc1ccc(CNC(=O)C2CCN(c3nn4c(=O)cc(C)nc4s3)CC2)cc1`, for which the inhibition was -0.67%. In the case of `O=C(NCc1cccs1)C1CCN(S(=O)(=O)c2ccc(Cl)cc2)CC1` it was 49.3% (active). In the case of `COc1ccc(C2Nc3ccccc3C(=O)N2c2ccc(F)cc2)cc1Cn1nnc2ccccc21` (stereo not given), the inhibition is 30.4% (active).

Regarding `COc1ccc(Nc2nc(-c3cccnc3)nc3ccccc23)cn1`, the inhibition is 0.55%. For `O=C(Oc1ccc([N+](=O)[O-])cc1)c1ccc(Cl)c(S(=O)(=O)N2CCCCC2)c1`, the inhibition is -1.4%. `COCCNC(=O)c1ccccc1NS(=O)(=O)c1ccc(C)c([N+](=O)[O-])c1`: the inhibition was -1.62%. Turning to `Cc1cccc(-c2nc(Nc3ccc(O)cc3)c3ccccc3n2)c1`, the inhibition was 30.6% (active). As for `COC(=O)c1sc(=S)n(-c2ccc(Cl)cc2)c1C`, the inhibition was -0.65%. On to `Nc1nonc1-n1nnc(C(=O)N/N=C/C2CCCCC2)c1-c1ccccc1`, for which the inhibition was 2.24%.

Turning to `Cc1ccc(N(Cc2ccc(C(=O)Nc3ccccc3C(=O)NCc3ccco3)cc2)S(C)(=O)=O)cc1C`, the inhibition was -28.2%. Regarding `O=C(NCCc1c[nH]c2ccccc12)c1cccc(Br)c1`, the inhibition is 4.14%.

Consider `CS(=O)(=O)N(CC(=O)Nc1ccc(F)cc1F)c1cccc([N+](=O)[O-])c1`, for which the inhibition was -2.56%. As for `Cc1cc(C)cc(NC(=S)NCc2ccc(F)cc2)c1`, the inhibition is 7.45%.
